# This is part of a sample that, as a whole, favours compounds with a hit. Of some 83,000 tested, about 20% had one in any assay.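 Assay: single dose, 48 h. Readout: percent growth (0 = no net growth; negative = cell death). Active: <10.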 A number with no mark means an inactive call. Calls of active or inactive are those of the source.
# Key:
# Experiment in all cases: NCI-60 one-dose screen, 48 h (100 = growth as untreated, 0 = no growth, -100 = all killed)
# Conditions in all cases: 10 µM unless noted
# [1] = test system: HCT-15 colon
# [2] = test system: HT29 colon
# [3] = test system: SNB-75 CNS
# [4] = test system: SNB-19 CNS
# [5] = test system: U251 CNS
# [6] = test system: PC-3 prostate
# [7] = test system: SK-MEL-5 melanoma
# [8] = test system: UACC-62 melanoma
# [9] = test system: LOX IMVI melanoma
# [10] = test system: SK-MEL-28 melanoma
Compound,growth [1],growth [2],growth [3],growth [4],growth [5],growth [6],growth [7],growth [8],growth [9],growth [10]
Cc1cc2ccccc2c[n+]1CC(=O)c1ccc(-c2ccccc2)cc1,84%,24.8%,61.4%,58.8%,42.7%,29.7%,21.6%,71.2%,54%,84%
CC(C)(C)c1nn(-c2ccccc2)c2c1COCN2Cc1ccc(Cl)cc1,96%,65.7%,95.1%,92.4%,90.3%,63.6%,82.2%,72.8%,85%,100%
C=C(C)[C@@H]1CC[C@]2(C(=O)OCCOCCOCC[P+](c3ccccc3)(c3ccccc3)c3ccccc3)CC[C@]3(C)[C@H](CC[C@@H]4[C@@]5(C)CC[C@H](OC(=O)C(Cl)Cl)C(C)(C)[C@@H]5CC[C@]43C)[C@@H]12,11.1%,5.74% (active),8.83% (active),17.6%,-5.68% (active),-23.4% (active),-99.1% (active),-39.3% (active),-91.3% (active),-43.9% (active)
O=C1NN(c2ccccc2)C(c2ccc(Cl)cc2)N2CCC[C@H]12 (stereo not given in full),92.9%,101%,75.6%,94.6%,101%,99.6%,96.1%,87.3%,87.8%,104%
c1ccc(Sc2ncccn2)nc1,102%,101%,72.5%,89.9%,104%,97.9%,102%,93.6%,92.6%,109%
CN1CCN(CC#CCOC(=O)CNC(=O)[C@]23CCC(C)(C)C[C@H]2C2=CC[C@@H]4[C@@]5(C)CC[C@H](O)C(C)(C)[C@@H]5CC[C@@]4(C)[C@]2(C)CC3)CC1,77%,75.5%,80.9%,87.1%,83.3%,83.4%,88.6%,90.3%,81.3%,104%
Nc1c(C(=O)Nc2ccccc2)sc2nc3c(cc12)CN(C(=O)OCc1ccccc1)CC3,37.3%,15.7%,49.6%,56.1%,37.8%,46%,36%,43%,40.8%,62.3%
NC(N)=NC(N)=Nc1cc2ccccc2c2ccccc12,57.8%,12.6%,57.7%,35.8%,33.8%,24.4%,45.6%,43.6%,16.5%,55.9%
O=C(/C(=C/c1ccc([N+](=O)[O-])cc1)SCc1ccc(F)cc1)c1ccc(Cl)cc1,5.41% (active),8.59% (active),83.3%,47.4%,0.994% (active),47.4%,54.2%,37.5%,3.68% (active),93.1%
C=C1C(=O)O[C@H]2[C@H]1CC/C(COC(=O)c1cccnc1)=C\CC[C@@]1(C)O[C@@H]21,34.4%,33.5%,83.4%,90.2%,88.5%,66.1%,88.9%,69.5%,75%,89%
COc1ccc(-c2[nH]c3ccccc3c2C=C(C#N)C#N)cc1,18%,10.3%,0.534% (active),67%,27.8%,19.1%,2.62% (active),15.2%,31.4%,44.5%
c1ccc(-c2n(Cc3ccc4ccccc4n3)cc[n+]2Cc2ccc3ccccc3c2)cc1,70.5%,-9.68% (active),3.74% (active),9.86% (active),8.14% (active),1.28% (active),-95.2% (active),-46.2% (active),-25.9% (active),0.22% (active)
Nn1c(SCC(=O)Nc2ccc(Cl)cc2)nnc1-c1cc(F)c(Cl)cc1Cl,79.3%,95%,81.2%,98%,94.4%,85.7%,86.6%,65.8%,86%,98.1%
Clc1ccc2c(NCCCNC3CCCCC3)ccnc2c1,84.8%,48.1%,89.8%,110%,93.8%,87.3%,99.9%,111%,96.7%,116%
N#Cc1c(-c2ccc(F)cc2)nc(N/N=C/c2c[nH]c3ccccc23)nc1N1CCOCC1,8.42% (active),18%,62.5%,89.7%,32.2%,49.9%,37.1%,61.8%,20.6%,4.29% (active)
O=C(C[n+]1cccc2cc(Cl)ccc21)c1ccc2c(c1)CCCC2,95.5%,5.56% (active),19.8%,23.2%,-28.9% (active),16.1%,-29% (active),17.3%,11.9%,19.8%
C[C@H]1[C@H](C)CC[C@]2(C(=O)OCCCC[P+](c3ccccc3)(c3ccccc3)c3ccccc3)CC[C@]3(C)C(=CC[C@@H]4[C@@]5(C)CC[C@H](OC(=O)C(Cl)Cl)C(C)(C)[C@@H]5CC[C@]43C)[C@H]12,-68.8% (active),-55.5% (active),-24.5% (active),-56.1% (active),-88.6% (active),-60.8% (active),-100% (active),-67.8% (active),-99.6% (active),-77.4% (active)
Cc1c(Cl)cccc1NC(=O)c1sc2nc3c(cc2c1N)CN(Cc1ccccc1)CC3,33.6%,8.14% (active),41.9%,38.4%,31.9%,43.1%,49.1%,40.2%,40.4%,71.1%
C[C@H]1[C@H](C)CC[C@]2(C(=O)OCCOCCOCC[P+](c3ccccc3)(c3ccccc3)c3ccccc3)CC[C@]3(C)C(=CC[C@@H]4[C@@]5(C)CC[C@H](OC(=O)C(Cl)Cl)C(C)(C)[C@@H]5CC[C@]43C)[C@H]12,17.1%,3.81% (active),19.7%,20.4%,11.3%,5.1% (active),-97.7% (active),-23.9% (active),-21.1% (active),30%
Nc1c(C(=O)Nc2ccccc2Cl)sc2nc3c(cc12)CN(Cc1ccccc1)CC3,95.7%,101%,113%,109%,114%,104%,97.7%,101%,99.7%,102%
CCCCC(=O)Nc1c(C(=O)Nc2ccccc2)sc2nc3c(cc12)C(OC(=O)CCCC)CCC3 (stereo not given),81.3%,79.4%,89.3%,97.2%,79.8%,90.7%,84.5%,87.6%,85.1%,110%
COC(=O)CCc1cc(O)c2c(c1)[C@@H](C(=O)OC)[C@H](c1ccc(O)c(O)c1)O2,50.3%,95%,71.2%,74.9%,71%,85.5%,76.4%,66%,63.4%,73.8%
Oc1ccccc1-c1nc2c3ccccc3c3ccccc3c2o1,92.1%,106%,89.7%,95.7%,82%,77.8%,98.6%,88.4%,90.6%,117%
Cc1ccc(CS/C(=C\c2ccc([N+](=O)[O-])cc2)C(=O)c2ccc(F)cc2)cc1,-6.39% (active),-20.1% (active),79.8%,34.6%,-20.4% (active),40.9%,62.7%,30.9%,-4.93% (active),93.5%
O=CN1N=C(c2ccc(F)cc2)CC1c1cccc(Nc2ccnc3cc(C(F)(F)F)ccc23)c1 (stereo not given),58%,47.8%,92%,63.9%,53.2%,41.8%,-15.2% (active),53.4%,40.2%,82.2%
Nc1c(C(=O)Nc2cccc3ccccc23)sc2nc3c(cc12)CCCCCC3,24.6%,0.156% (active),10.6%,27.8%,14.4%,35.1%,45.6%,32.4%,49.1%,65.8%

# Source: PubChem BioAssay (NCI)
